HPGD block: qHTS Assay for Inhibitors of HPGD (15-Hydroxyprostaglandin Dehydrogenase). 15-hydroxyprostaglandin dehydrogenase [NAD(+)] (Homo sapiens), P15428. purified HPGD, NADH fluorescence kinetic, PGE2 substrate. Potency, µM, most hits filed as inhibitors. 4.3% of 150,000 active. AID 894, 2007
Target sequence (P15428 whole entry, looked up): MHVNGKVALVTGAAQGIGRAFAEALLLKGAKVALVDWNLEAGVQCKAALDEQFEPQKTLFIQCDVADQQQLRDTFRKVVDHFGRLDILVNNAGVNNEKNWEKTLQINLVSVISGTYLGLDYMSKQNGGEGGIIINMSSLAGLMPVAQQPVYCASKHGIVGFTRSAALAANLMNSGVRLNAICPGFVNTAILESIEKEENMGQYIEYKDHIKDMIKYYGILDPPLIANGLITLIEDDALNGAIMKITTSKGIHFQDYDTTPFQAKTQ
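NADH formation kinetics: reaction with 30 uM PGE2 and 1 mM NAD+ (final), 20 nM enzyme, Tris-HCl pH 8 with Tween 20, after 15 min compound preincubation at room temperature. Fluorescence change, last versus first of five reads.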
HTT cytoprotect: qHTS Multiplex Assay to Identify Dual Action Probes in a Cell Model of Huntington: Cytoprotection (ATP); PC12 HTT-Q103 induced, cytoprotection, ATP luminescence, 40 h; Potency, µM (titrated, usually from 56.4 µM), most hits filed as activators; AID 1471, 2008; 0.14% of 230,000 active; active means well fitted curve in the direction sought with a large enough effect; inconclusive means small, poorly fitted or top-dose-only effect, or another doubt; inactive means no such curve, though single readings can be large; an effect the other way counts as inactive or inconclusive; further: nearly all actives have a fitted effect of over 45% in size
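Compounds added alongside 100 nM tebufenozide, which induces toxic Q103 huntingtin exon 1-GFP in stable PC12 cells; surviving cells quantified by luminescent ATP measurement. Medium: phenol red-free DMEM, 5% equine and 5% calf serum.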
ALDH1A1 inh: qHTS Assay for Inhibitors of Aldehyde Dehydrogenase 1 (ALDH1A1) | AID 1030, 2008 | Potency, µM (doses to about 75.3 µM), usual class: inhibitors | Purified ALDH1A1, NADH fluorescence, propionaldehyde substrate | 7.3% of 220,000 active | Aldehyde dehydrogenase 1A1 (Homo sapiens), P00352
Target sequence (P00352 whole entry, looked up): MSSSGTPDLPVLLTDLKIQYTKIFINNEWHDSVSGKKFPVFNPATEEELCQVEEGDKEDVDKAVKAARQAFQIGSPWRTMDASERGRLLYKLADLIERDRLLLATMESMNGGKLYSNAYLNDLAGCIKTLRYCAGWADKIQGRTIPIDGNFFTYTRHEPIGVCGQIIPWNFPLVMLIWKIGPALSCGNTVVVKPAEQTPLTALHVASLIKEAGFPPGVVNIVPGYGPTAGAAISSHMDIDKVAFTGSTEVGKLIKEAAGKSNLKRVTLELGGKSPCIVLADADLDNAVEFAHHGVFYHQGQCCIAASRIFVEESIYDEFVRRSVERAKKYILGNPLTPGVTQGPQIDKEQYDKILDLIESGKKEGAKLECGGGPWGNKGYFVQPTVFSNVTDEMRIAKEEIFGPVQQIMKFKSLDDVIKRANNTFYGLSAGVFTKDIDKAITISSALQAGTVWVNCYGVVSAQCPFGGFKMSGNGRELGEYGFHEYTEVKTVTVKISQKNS
LMNA splice mod: qHTS Assay for Modulators of Lamin A Splicing. HeLa LMNA splicing GFP/RFP minigene ratio, 48 h. 0.01% of 200,000 active. Potency, µM (top dose mostly 46.1 µM), most hits filed as inhibitors; active means well fitted inhibition curve with a large enough effect in the signal ratio, with a control signal flat, not every such curve was filed as active; inconclusive means small, poorly fitted or top-dose-only effect, or effect the other way, or a change in a side signal; the % refers to the signal ratio
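Read-out is the ratio of GFP to DsRed2 object intensity, acquired by 488 nm laser-scanning cytometry on HeLa lamin A-EGFP minigene reporter cells. Compound incubation 48 hrs at 37 °C in Opti-MEM with 2% FBS; DMSO 0.5% final.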
HTT aggregate: qHTS Multiplex Assay to Identify Dual Action Probes in a Cell Model of Huntington: Aggregate Formation (GFP) | Potency, µM (doses to about 46.1 µM), usual class: inhibitors | AID 1688, 2009 | PC12 HttQ103-GFP aggregates, Acumen cytometry, 40 h | 1.1% of 220,000 active; active means well fitted curve in the direction sought with a large enough effect; inconclusive means small, poorly fitted or top-dose-only effect, or another doubt; inactive means no such curve, though single readings can be large; an effect the other way counts as inactive or inconclusive; further: nearly all actives have a fitted effect of over 60% in size
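Using laser scanning cytometry, GFP-positive aggregates were counted after lysis of PC12 cells induced with 100 nM tebufenozide to express HTT exon 1 Q103–GFP. Compounds were tested in titration.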
Hits are given with their value; - = inactive; ? = inconclusive; . = no result shown; [ ] = dose if it differs, or a comment. Sampled rows, rich in hits. Any-hit rate of the full collection: about 8.8%. Unless noted, the call rests on the fitted dose curve; in most records, active means well fitted inhibition curve with a large enough effect (not every such curve was filed as active); inconclusive means small, poorly fitted or top-dose-only effect, or another doubt; inactive means no such curve, though single readings can be large or run the other way.

SMILES	HPGD block	HTT cytoprotect	ALDH1A1 inh	LMNA splice mod	HTT aggregate
CNC(=S)NNc1ccccc1[N+](=O)[O-]	.	-	14µM	.	-
Cc1nnc(SCC(=O)NCc2ccco2)n1-c1ccccc1	-	-	-	-	-
Cc1nn(C)c2c1c(-c1ccccc1)cc(=O)n2Cc1ccccc1C#N	.	.	.	-	.
CC(C)=CCc1c(O)cc2occ(-c3ccc4c(c3)OCO4)c(=O)c2c1O	25µM	.	-	.	.
CC(=O)c1cccc(OCC(=O)c2cc(C)n(-c3cc(C)on3)c2C)c1	-	-	-	?	13µM
Cc1ccc(CSc2nnc(-c3ccc(NS(=O)(=O)c4ccccc4)cc3)o2)cc1	-	-[1.9 µM]	-	?	-
O=C(CSc1nnc(-c2c[nH]c3ccccc23)o1)N1c2ccccc2CCc2ccccc21	-	-	3.5µM	?	?
Cc1nn(C)cc1/C=N/NC(=S)Nc1ccccc1	28µM	-	25µM	-	-
C(=C\c1ccccc1)/CN1CCN(c2ncnc3c2oc2ccccc23)CC1	?	-[0.074 µM]	?	?	6.31µM
COc1ccc(/C=C/CN2CCCC(CCC(=O)NCc3ccc(F)c(F)c3)C2)cc1 (configuration not stated)	.	-[10 µM]	-	.	-[9.22 µM]
CCSc1nc2n(n1)C(c1ccc(CC)cc1)C(C(=O)Nc1ccccc1OC)=C(C)N2 (configuration not stated)	.	.	.	-	.
Cn1nc(C(C)(C)C)cc1C(=O)NCc1ccc(N2CCCC2=O)cc1	-	-[10 µM]	-	?	1.8µM
COc1ccc(-c2n[nH]c(=S)n2/N=C/C=C\c2ccccc2OC)cc1	0.89µM	-[10 µM]	?	?	-
O=C(CCCc1nc2ccccc2s1)NCc1ccccc1	14µM	.	-	-	-
O=C(/C=C/c1ccccc1)Nc1cccc(S(=O)(=O)Nc2ccccc2F)c1	2µM	-[10 µM]	0.79µM	?	-
Cc1cc(C(=O)CSc2nc3ccccc3c(=O)n2C)c(C)n1Cc1ccc2c(c1)OCO2	-	-	-	?	1µM
COC(=O)CN1C(=O)N/C(=C/c2cc3c(cc2OC)OCO3)C1=O	.	-	7.94µM	.	-
S=C(NCC1CCCO1)N1CCN(Cc2ccccc2)CC1 (configuration not stated)	.	-[10 µM]	25.1µM	.	-[9.22 µM]
COc1ccc(Cl)cc1NS(=O)(=O)c1ccc(S(=O)(=O)N2CCCC2)cc1	-	-[10 µM]	28µM	?	-
Cc1c(C(=O)NCc2ccc(F)cc2)oc2ccc(S(=O)(=O)N3CCCCC3)cc12	.	.	.	-	.
COc1ccccc1-c1nnc(NC(=O)c2ccc(S(=O)(=O)N(C)C)cc2)o1	-	-	-	?	-[9.22 µM]
Cc1ccc(-c2cnn(-c3cccc([N+](=O)[O-])c3)c2N)cc1	35.5µM	-	?	-	?
CCNC(=S)NS(=O)(=O)c1ccc(CC)cc1	?	-	?	-	-
Cc1ccc(NC(=O)CCn2cnc3ccccc3c2=O)cc1Cl	-	-[1.9 µM]	-	-	-
O=C(/C=C/c1ccco1)OCc1nnc(-c2ccccc2)o1	.	-	?	-	-
SMILES	HPGD block	HTT cytoprotect	ALDH1A1 inh	LMNA splice mod	HTT aggregate
CCC(CC)C(=O)NCc1nc2cccnc2n1Cc1ccc(F)cc1	.	.	.	-	.
COc1cccc(-c2csc(N3CCN(C(=S)Nc4ccc(Cl)cc4)CC3)n2)c1	-	-	0.089µM	-	?
O=C(Nc1ccc2c(c1)OCO2)c1ccc(N2CCCC2)c([N+](=O)[O-])c1	-	-[10 µM]	16µM	?	-
Cc1ccc(/C=N/NC(=O)Cc2cccs2)o1	-	-[10 µM]	13µM	-	-
CSC1=NC2(CCN(C(=O)NC3CCCCC3)CC2)N=C1c1ccc(C)cc1	.	.	.	-	.
O=[N+]([O-])c1cccc(CNc2ccc3c(c2)CCC3)c1	-	.	22µM	-	-
COc1ccc(-c2noc(CCC(=O)N3CCC(C)CC3)n2)cc1	5µM	-	?	-	-
CCOc1ccc(NC(=O)CN2CCN(CC(=O)Nc3ccc(F)cc3)CC2)cc1	-	-	12µM	-	-
COc1ccc(C(=O)C2CCCN(C(=O)CCc3ccccn3)C2)c(C)c1 (configuration not stated)	.	-[10 µM]	-	.	-[9.22 µM]
COc1cccc(C(=O)N2CCCc3ccccc32)c1	-	-	-	-	-
Cc1ccc(NS(=O)(=O)c2ccc(CCC(=O)NCc3cccnc3)cc2)cc1	.	-	8.91µM	-	-
CCOc1ccc(N(CC(=O)Nc2cccc(OC)c2)S(=O)(=O)c2c(C)noc2C)cc1	-	-[10 µM]	-	?	-
COc1ccc(-c2nc(-c3ccccc3)c(NCc3ccccc3)o2)cc1	-	-	-	.	.
Cc1cc(/C=N/NC(=O)c2ccccn2)c(C)n1-c1cccc([N+](=O)[O-])c1	.	-	?	-[9.22 µM]	-
COc1ccc(N2C(=O)CCC2=O)c(OC)c1	.	-[10 µM]	-	?	-
CCCN(CCC)S(=O)(=O)c1ccc(C(=O)Nc2nnc(CSC)o2)cc1	-	-	-	?	11.2µM
COc1ccccc1NC(=O)CSC1=Nc2ccccc2N=C(c2ccc(F)cc2)C1	.	.	.	-	.
O=C(Nc1c(C(=O)O)oc2ccc(Br)cc12)c1ccccc1	?	-	28µM	-	-
CCC(Oc1ccccc1)C(=O)O/N=C(\N)c1ccc(OC)c(OC)c1 (configuration not stated)	-	-[10 µM]	?	?	-
CCOC(=O)c1nc(C)n(-c2cc(OC)c(Cl)cc2Cl)n1	.	-[10 µM]	-	-	-
COc1ccc(-n2nc3c(c2NC(=O)C(=O)N2CCN(C)CC2)CSC3)cc1	.	.	.	-	.
Cn1cnnc1SCC(=O)Nc1ccc2nc(SCc3ccccc3Cl)sc2c1	-	-[10 µM]	25.1µM	-	-
COc1cccc(N2C(=O)CSC23C(=O)N(CC(=O)NCc2ccc(C)cc2)c2ccccc23)c1 (configuration not stated)	.	.	.	-	.
NC(=O)N1CCC2(CC1)NC(=O)N(c1ccccc1)N2	.	-	3.5µM	-	-
CC(CNC(=O)c1sc2ncccc2c1-n1cccc1)c1ccccc1 (configuration not stated)	.	.	.	-	.
SMILES	HPGD block	HTT cytoprotect	ALDH1A1 inh	LMNA splice mod	HTT aggregate
COc1ccccc1NC(=S)c1ccccc1	22.4µM	-[10 µM]	28.2µM	-	?
COc1ccc(-n2c3c(cc(C(=O)NNc4ccccc4)c2=O)C(=O)CC(C)(C)C3)cc1	.	-	?	.	-
COc1ccc2c(c1)c(CC(=O)OCC(=O)O)c(C)n2C(=O)c1ccc(Cl)cc1	-	-	-	-	-
CCN1C(=O)CC(N2CCN(c3ccc(C(=O)c4ccccc4)cc3)CC2)C1=O (configuration not stated)	22µM	-	?	?	11µM
CC(/C=N/n1c(-c2cc(C)[nH]n2)n[nH]c1=S)=C\c1ccco1	.	-[10 µM]	.	.	-[9.22 µM]
COc1ccccc1/C=C1/SC(=O)N(CCC(=O)Nc2ccc(S(=O)(=O)Nc3nccs3)cc2)C1=O	-	-[10 µM]	25.1µM	-	-
COc1ccc(CNC(=O)COC(=O)/C=C/c2cccc(Br)c2)cc1	.	-	-	-	-
CC1(C)CC(=O)C(N=Nc2c(Cl)cc(Cl)cc2Cl)=C(O)C1	-	-[10 µM]	2µM	-	?
O=C(Nc1ccc2nc(SCC(=O)N3CCCc4ccccc43)sc2c1)c1cccc(Cl)c1	.	.	.	-	.
O=C(NCc1ccccn1)C1C2C=CC(C2)C1C(=O)Nc1ccc(F)cc1 (configuration not stated)	15.8µM	-[1.9 µM]	-	-	-

Source: PubChem (National Center for Advancing Translational Sciences (NCATS))
